# Only some compounds are listed: those with a hit (about 31% of all), similar ones and a draw of the others.
# CYP2C9 inh – blockers of cytochrome P450 2C9 activity – biochemical, luminescence, ADME assay, primary screen. AID 777, 2007. CYP2C9 Supersomes, luciferin-H conversion. 96,000 compounds, 20% hits. inhibition, % at 5 µM. P11712;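 active = blocking of liver enzyme CYP2C9 beyond about 50% at 5 µM, limit read from the data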
# PLAP act – PLAP enzyme activators, biochemical, luminescence, HTS; Alkaline phosphatase, placental type (Homo sapiens), P05187; AID 696, 2007; activation fold at 20 µM; 96,000 compounds, 1.2% hits; purified PLAP enzyme, luminescent substrate read-out; hits give high values; in the data active = activation fold above about 2
# Target sequence (P05187 whole entry, looked up): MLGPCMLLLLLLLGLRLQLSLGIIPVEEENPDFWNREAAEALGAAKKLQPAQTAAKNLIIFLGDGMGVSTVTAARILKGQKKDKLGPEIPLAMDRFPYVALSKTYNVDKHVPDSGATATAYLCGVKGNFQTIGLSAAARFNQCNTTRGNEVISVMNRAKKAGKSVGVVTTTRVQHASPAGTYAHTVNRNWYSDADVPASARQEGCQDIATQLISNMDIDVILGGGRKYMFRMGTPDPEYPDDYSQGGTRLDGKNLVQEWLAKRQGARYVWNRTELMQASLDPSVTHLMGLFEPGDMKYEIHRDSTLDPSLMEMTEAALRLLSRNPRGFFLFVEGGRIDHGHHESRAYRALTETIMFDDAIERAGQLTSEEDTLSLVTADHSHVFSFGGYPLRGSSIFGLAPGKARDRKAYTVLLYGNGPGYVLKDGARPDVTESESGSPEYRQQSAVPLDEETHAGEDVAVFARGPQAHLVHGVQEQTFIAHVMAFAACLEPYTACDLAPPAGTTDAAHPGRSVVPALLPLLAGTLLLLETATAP
# CYP2C19 inh – blockers of cytochrome P450 2C19 activity – biochemical, luminescence, ADME assay, primary screen. P33261. CYP2C19 Supersomes, luciferin-H EGE luminescence, 30 min. inhibition, % at 5 µM. 96,000 compounds, 21% hits. AID 778, 2007;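 active = CYP2C19 inhibition above a set limit at 5 µM in the primary screen, cut at about 50% in these data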;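 also: plate controls were negative control wells for no effect and 2.5 mM tranylcypromine positive control for full effect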
# CYP2C9 act – human CYP2C9 activators, primary screen, biochemical, luminescence. activation factor at 5 µM. 96,000 compounds, 1.4% hits. AID 1024, 2008. recombinant CYP2C9, luciferin-H conversion; hits give high values; factor 1 = untreated enzyme, 0 = blocked. Cytochrome P450 2C9 (Homo sapiens), P11712;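 active = activation factor of 2 or more for CYP2C9 at a 5 µM dose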;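 also: 0 = sulfaphenazole-blocked wells and 1 = vehicle-only wells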
# CYP2C19 act – human CYP2C19 activators, primary screen, biochemical, luminescence | Cytochrome P450 2C19 (Homo sapiens), P33261 | recombinant CYP2C19, luciferin-H EGE luminescence; hits give high values; 0 = fully inhibited enzyme, 1 = untreated enzyme | activation factor at 5 µM | 96,000 tested, under 10 active | AID 1025, 2008;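 active = activation factor of at least 2 at 5 µM in the primary screen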;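 also: 0 = wells with 2.5 mM tranylcypromine and 1 = vehicle-only wells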
# Active calls of the source: *.
SMILES,CYP2C9 inh,PLAP act,CYP2C19 inh,CYP2C9 act,CYP2C19 act
Cc1ccc(C)c(S(=O)(=O)C(C#N)c2nc3ccccc3nc2N2CC(C)OC(C)C2)c1 (configuration not stated),99*,1.4,52*,0,0.5
COc1cccc(C2=CC(c3cccc(OC)c3OC(F)F)n3nnnc3N2)c1 (configuration not stated),-7,1.1,42,1.1,0.6
O=C(CCN1C(=O)COc2ccccc21)NCCCN1CCc2ccccc2C1,10,1.3,8,0.9,0.9
Cc1noc(C)c1COc1ccc(C(=O)OC(C)C(=O)Nc2ccc(N3CCOCC3)cc2)cc1 (configuration not stated),19,1,9,0.8,0.9
Cc1cccc(CC(=O)OCn2nnc3ccccc3c2=O)c1,-10,1,33,1.1,0.7
CC(C)NC(=O)/C(=N\O)c1ccccc1,-2,0.9,-9,1,1.1
O=S(=O)(NCCc1ccccn1)c1ccc(F)c(F)c1,23,0.8,85*,0.8,0.2
CCOC(=O)C1C(=O)NC(SC)=C(C#N)C1c1ccccc1F (configuration not stated),42,1.2,91*,0.6,0.1
CC(C)(C)n1nnnc1CN1CCN(C2CCCC2)CC1,-16,1,1,1.2,1
O=C(CN1CCOCC1)NCCC12CC3CC(CC(C3)C1)C2,9,1.5,54*,0.9,0.5
O=C(NCCCn1ccnc1)c1ccc(Br)o1,34,1.2,59*,0.7,0.4
CC(C)COC(=O)n1c(SCC(=O)N(C)C)nc2ccccc21,78*,1.7,65*,0.2,0.4
Cc1ccc(NC(=O)N2CCC(c3nc4c(nnn4Cc4cccc(Cl)c4)c(=O)[nH]3)CC2)cc1,100*,1.5,94*,0,0.1
CC(=O)Oc1oc(-c2ccccc2)nc1C=Nc1ccccc1,34,1.1,33,0.7,0.7
c1ccc2c(c1)nnn1c3ccccc3nc21,62*,1,73*,0.4,0.3
COc1ccc(S(=O)(=O)N(c2onc(C)c2Cl)S(=O)(=O)c2ccc(OC)cc2)cc1,41,1,3,0.6,1
Cc1cc2c(cc1C)CSC(c1ccccc1OC(=O)C(C)C)SC2,5,1.2,-1,1,1
Cc1ccc(-c2nnnn2CS(=O)(=O)c2ccccc2)cc1,-74,0.9,68*,1.7,0.3
O=C(NC(CSCc1ccccc1)C(=O)N/N=C/c1ccc(O)cc1O)c1ccc([N+](=O)[O-])cc1 (configuration not stated),26,2.7*,23,0.7,0.8
CCCCNC(=O)Nc1nnc(-c2ccc(Cl)cc2)o1,-9,1,-13,1.1,1.1
CCOc1ccc(OCC)c(NC(=O)C2CCN(c3nn4c(=O)cc(C)nc4s3)CC2)c1,25,1.4,23,0.7,0.8
CCOc1ccc(NC(=O)C2CCCCN2S(=O)(=O)c2ccccc2)cc1 (configuration not stated),-5,1.1,75*,1,0.2
CCCN1Cc2cccc(C(=O)Nc3ccc4c(c3)OCCO4)c2C1=O,92*,1.5,81*,0.1,0.2
O=S(=O)(NCc1cc(-c2ccccc2Cl)no1)c1ccc(Cl)cc1,-87,0.7,93*,1.9,0.1
Cc1cc(=S)[nH]c2ccccc12,-16,0.9,4,1.2,1
SMILES,CYP2C9 inh,PLAP act,CYP2C19 inh,CYP2C9 act,CYP2C19 act
Cc1oc(C(=O)O)cc1CSc1nnc(-c2ccccc2)n1C,29,1,-16,0.7,1.2
Cc1[nH]c2ccc(-c3nnc(SCC(=O)NCc4ccco4)n3Cc3ccccc3)cc2c1C,66*,2.1*,32,0.3,0.7
Cc1ccc(/C=C(/C#N)C(=O)NC(=O)Oc2ccccc2)cc1,-22,1.2,-18,1.2,1.2
COc1cc(/C=N/NC(=O)CCc2c(C)n[nH]c2C)ccc1O,30,1,8,0.7,0.9
CCCOc1cccc(NC(=O)c2cc(C)oc2C)c1,9,0.8,16,0.9,0.8
Cc1csc2c(C#N)c(=O)c3c(n12)CCC3,10,1,16,0.9,0.8
O=C(CSc1nc2c(c(=O)n1-c1ccc(F)cc1)SCC2)NCc1ccco1,8,1.1,3,0.9,1
Cc1noc(C)c1CSc1ccc(Br)cc1,11,1.1,96*,0.9,0
COc1ccc(Cl)cc1S(=O)(=O)N1CCN=C1C,-72,1.4,90*,1.7,0.1
Cc1nc2cc(C(F)(F)F)ccc2n1C1CCN(C(=O)N2CCOCC2)CC1,27,1.8,9,0.7,0.9
CN(c1ccccc1C(=O)Nc1cccc(Cl)c1Cl)S(C)(=O)=O,28,1.8,65*,0.7,0.4
Cn1nccc1C(=O)OCC(=O)Nc1nc(-c2ccccc2)cs1,25,0.9,38,0.7,0.6
COc1cc(C(=O)N(Cc2ccc(F)cc2)C2CCS(=O)(=O)C2)cc(OC)c1OC (configuration not stated),8,1.1,-5,0.9,1
O=C(Oc1ccc(=O)n(-c2ccccc2)n1)c1cccc(Cl)c1,7,1.1,16,0.9,0.8
Cc1cc(N2CCN(c3ccc(F)cc3)CC2)nc2cc(O)ccc12,-219,1.3,31,3.2*,0.7
O=C(NCc1ccccn1)C1CCN(S(=O)(=O)N2CCCC2)CC1,-1,1,-6,1,1.1
Cc1ccc(/C=c2\s/c(=C(/C#N)C(=O)N3CCCC3)n(Cc3ccco3)c2=O)s1,23,1.5,13,0.8,0.9
COc1ccc(NS(=O)(=O)c2ccc(S(=O)(=O)N3CCCC3)cc2)cc1Cl,97*,1.7,98*,0,0
COc1ccc(NC(=O)CN2c3cccc4cccc(c34)S2(=O)=O)cc1,-184,1,18,2.8*,0.8
Cc1ccccc1OCc1nnc2n1CC(C)S2 (configuration not stated),14,0.9,6,0.9,0.9
Cc1cc(C)nc(NC(=O)c2c(-c3ccccc3Cl)noc2C)n1,30,1.2,14,0.7,0.9
COc1ccccc1C(=O)Nc1ccc(S(=O)(=O)Nc2cc(C)nc(C)n2)cc1,56*,1.6,0,0.4,1
CCn1c(COc2cccc3ccccc23)nnc1SCC(=O)OC1CCCCC1,48,2.5*,88*,0.5,0.1

# High-throughput results: PubChem BioAssay, Sanford-Burnham Center for Chemical Genomics
